Consider 19 compounds from PubChem BioAssay (NCATS).

Records with an inconclusive call do not appear. The source made the active and inactive calls. Unless noted, the call rests on the fitted dose curve. Positions of bridges follow the written chain, without caps; N, C: chain ends. Non-standard residues stand in square brackets, D forms with d. Residues, ends and D or L forms follow the SMILES beside them. ξ: configuration not given here. *: point of attachment. Octanoyl(6-Me) = CCC(C)CCCCC(=O)*; ξThr(3R) = C[C@@H](O)C(N)C(=O)O; dDab = NCC[C@@H](N)C(=O)O; Dab = NCC[C@H](N)C(=O)O

The nature of experiment [1]: Quantitative High-Throughput drug screen in 47 multiple myeloma cell lines against the NCATS MIPE library collection: KMS28BM_JCRB cell viability assay (AID 1919874; active means well fitted cell-killing curve with a large enough effect; further: nearly all actives have a fitted effect of over 35% in size). Put shortly: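 500 cells/well per myeloma line exposed to pinned MIPE 4.0 compounds for 48 h at 37 °C, 5% CO2. Viability read as ATP by CellTiter-Glo luminescence, normalised to DMSO-only (100%) and media-only (0%) wells.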

Experiment [2] in a line: qHTS drug screen for cell cycle checkpoint inhibitors in PARPi-resistant BRCA-mutant ovarian cancer cell lines. (AID 1963452). The conditions noted are these: PEO1/OlaR viability, CellTiter-Glo luminescence, 96 h; for Z-AUC: stronger effect = lower value. In a few lines: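 PEO1, PEO4 and PEO1/OlaR ovarian cancer cells, 600 per well, exposed 96 h at 37C to a dilution series. Viability read by CellTiter-Glo luminescence, normalized to DMSO and empty wells; activity summarized as Z-AUC.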
A general note: qHTS replaces the single test concentration by a dilution series.

Experiment [3] in a line: qHTS for identification of novel therapeutic agents for treatment of microphthalmiaassociated transcription factor (MiT) renal cell carcinoma (RCC) (AID 1963991).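 On z-score: curves scaled with 100% = DMSO viability and 0% = empty wells.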 Particulars: CellTiter-Glo, 48 h; for z-score: stronger effect = lower value; for Potency: active = Z-AUC below -0.8 in all three lines. Put shortly: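 UOK109/UOK124/UOK145 (TFE3 fusions, three partners); 500 cells/well; MIPE v4.0, 1912 cpds, 11 conc.; 48 h, 37 C; CellTiter-Glo, 15 min RT; lum. Norm.: DMSO 100%, empty 0%.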

Where [4] appears, read: measured here: PEO1 parental Z-AUC.
Setting [5] is: TFE3-RCC UOK109 viability, measured here: UOK109 Z-AUC.
Setting [6] is: TFE3-RCC viability, measured here: UOK124 Z-AUC.
Setting [7] is: TFE3-RCC viability, measured here: UOK145 Z-AUC.
Potency means the concentration at half of the fitted maximal effect.

As for `CC(=O)O[C@@]12CO[C@H]1C[C@H](O)[C@@]1(C)C(=O)[C@H](O)C3=C(C)[C@@H](OC(=O)C(O)[C@@H](NC(=O)OC(C)(C)C)c4ccccc4)C[C@@](O)([C@@H](OC(=O)c4ccccc4)[C@@H]21)C3(C)C` (stereo partly drawn), in experiment [1], the Potency entry was “inactive”.
Same read-out and setting: the result for `OCc1ccccc1O[C@@H]1O[C@H](CO)[C@H](O)[C@H](O)[C@H]1O` reads “inactive”.
As to `COc1cccc2c1C(=O)c1c(O)c3c(c(O)c1C2=O)C[C@@](O)(C(=O)CO)C[C@@H]3O[C@H]1C[C@H](N)[C@@H](O)[C@H](C)O1`, the Potency in experiment [2] was 219 nM (active).
Consider `CCC(C)CCCCC(=O)N[C@@H](CCN)C(=O)NC(C(=O)N[C@H](CCN)C(=O)N[C@@H]1CCNC(=O)C([C@@H](C)O)NC(=O)[C@@H](CCN)NC(=O)[C@@H](CCN)NC(=O)[C@@H](CC(C)C)NC(=O)[C@H](Cc2ccccc2)NC(=O)[C@H](CCN)NC1=O)[C@@H](C)O` (stereo partly drawn) ({Octanoyl(6-Me)}-[Dab][ξThr(3R)][dDab][dDab][Dab]F[dL][dDab][dDab][ξThr(3R)]; lactam 4-C), for which, in experiment [1], the Potency entry is “inactive”. Moreover, the figures for the Z-AUC in experiment [2], in experiment [2] (setting [4]) and in experiment [2] (measured here: PEO4 Z-AUC) were 1.19 (inactive), 0.672 and 0.762, respectively. The z-score turned out to be 0.782 in experiment [3] (setting [5]), 0.881 in experiment [3] (setting [6]) and 0.703 in experiment [3] (setting [7]).
Consider `O=C1c2cccc(O)c2C(=O)c2c(O)cc(CO)cc21`, for which the Potency entry in experiment [1] was “inactive”. Besides, the figures for the Z-AUC in experiment [2], in experiment [2] (setting [4]) and in experiment [2] (measured here: PEO4 Z-AUC) were 0.225 (inactive), -0.222 and -0.301, respectively. Besides, the z-score is 0.181 in experiment [3] (setting [5]), 0.143 in experiment [3] (setting [6]) and 0.0189 in experiment [3] (setting [7]).
With `O=C(Nc1ccc(Oc2ccnc3[nH]ccc23)c(F)c1)c1cccn(-c2ccc(F)cc2)c1=O`, the Potency entry in experiment [1] is “inactive”. The values for the Z-AUC in experiment [2], in experiment [2] (setting [4]) and in experiment [2] (measured here: PEO4 Z-AUC) were -0.152 (inactive), 0.598 and 0.646, respectively. The z-score in experiment [3] (setting [5]) is 0.0941; in experiment [3] (setting [6]), 0.0675; in experiment [3] (setting [7]) it was 0.349.
With `CN(C)c1ccc2cc(C(=O)N[C@@H](CCCN=C(N)CCl)C(=O)NCc3ccccc3)ccc2c1`, in experiment [1], the Potency was 7430 nM (active). For the same compound, the Z-AUC was 1.15 (inactive) in experiment [2], 0.744 in experiment [2] (setting [4]) and 1.03 in experiment [2] (measured here: PEO4 Z-AUC).
For `NC(=O)c1ncn([C@@H]2O[C@H](CO)[C@@H](O)[C@@H]2O)c1O`, in experiment [1], the Potency result was “inactive”. Further, the z-score in experiment [3] (setting [5]) worked out at 0.702; in experiment [3] (setting [6]), 0.298; in experiment [3] (setting [7]), 0.0692.
In the case of `N#CNC(=NCCCCCCOc1ccc(Cl)cc1)Nc1ccncc1`, the Potency is 105 nM (active) in experiment [1], 34.7 nM (active) in experiment [2] and 7430 nM (active) in experiment [3] (TFE3-RCC UOK109 viability). The Z-AUC in experiment [2] (setting [4]) was -3.38; in experiment [2] (measured here: PEO4 Z-AUC), -3.13. The results for the z-score in experiment [3] (setting [5]), in experiment [3] (setting [6]) and in experiment [3] (setting [7]) were -0.809, -2.82 and -3.43, respectively.
On to `Cc1cc(O)c2c(c1)C(=O)c1cccc(O)c1C2=O`, for which, in experiment [1], the Potency result was “inactive”. Further, the results for the Z-AUC in experiment [2], in experiment [2] (setting [4]) and in experiment [2] (measured here: PEO4 Z-AUC) were -0.855 (inactive), 0.00192 and -0.281, respectively. In addition, the z-score was -0.138 in experiment [3] (setting [5]), 0.712 in experiment [3] (setting [6]) and 0.0822 in experiment [3] (setting [7]).
On to `NC(=O)c1cccc(-c2cccc(OC(=O)NC3CCCCC3)c2)c1`, for which, in experiment [1], the Potency result is “inactive”. Also, the Z-AUC in experiment [2] was -0.0721 (inactive); in experiment [2] (setting [4]), 0.554; in experiment [2] (measured here: PEO4 Z-AUC), -0.318. Also, the z-score was 0.801 in experiment [3] (setting [5]), 0.852 in experiment [3] (setting [6]) and 0.744 in experiment [3] (setting [7]).
Take `O=C(CN1C(=O)C2(CCCC2)NC[C@H]1c1cc(F)cc(F)c1)Nc1ccc2c(c1)C[C@@]1(C2)C(=O)Nc2ncccc21`: the Potency entry in experiment [1] is “inactive”. Besides, the Z-AUC in experiment [2] is 0.0664 (inactive); in experiment [2] (setting [4]) it was -0.0432; in experiment [2] (measured here: PEO4 Z-AUC), 0.449. The results for the z-score in experiment [3] (setting [5]), in experiment [3] (setting [6]) and in experiment [3] (setting [7]) were 1.1, 0.765 and 1.18, respectively.
With `Cc1ccccc1C(=O)Nc1ccc(C(=O)N2CCCC(O)c3cc(Cl)ccc32)c(C)c1` (stereo not drawn), the Potency result in experiment [1] is “inactive”. For the same compound, the Z-AUC in experiment [2] is -0.543 (inactive); in experiment [2] (setting [4]), -0.255; in experiment [2] (measured here: PEO4 Z-AUC) it was 0.00137. Further, the z-score in experiment [3] (setting [5]) was -0.031; in experiment [3] (setting [6]), 0.501; in experiment [3] (setting [7]), 0.525.
Consider `CC(C)C[C@H](NC(=O)[C@@H](NC(=O)c1cccc(-c2ccccc2)n1)[C@@H](C)O)B(O)O`, for which the figures for the Potency in experiment [1], in experiment [2] and in experiment [3] (TFE3-RCC UOK109 viability) were 14.8 nM (active), 60.1 nM (active) and 469 nM (active), respectively. The Z-AUC in experiment [2] (setting [4]) is -2.93; in experiment [2] (measured here: PEO4 Z-AUC), -3.51. Besides, the results for the z-score in experiment [3] (setting [5]), in experiment [3] (setting [6]) and in experiment [3] (setting [7]) were -1.47, -3.68 and -3.39, respectively.
Take `COc1ccc(S(=O)(=O)Nc2cccnc2Nc2ccc(O)cc2)cc1`: the Potency in experiment [1] was 33.2 nM (active); in experiment [2], 1380 nM (active); in experiment [3] (TFE3-RCC UOK109 viability) it was 132 nM (active). The Z-AUC in experiment [2] (setting [4]) was -1.73; in experiment [2] (measured here: PEO4 Z-AUC), -1.84. Moreover, the z-score was -0.858 in experiment [3] (setting [5]), -1.8 in experiment [3] (setting [6]) and -1.74 in experiment [3] (setting [7]).
Turning to `CCCCC(=O)O[C@]1(C(=O)CO)[C@@H](C)C[C@H]2[C@@H]3CCC4=CC(=O)C=C[C@]4(C)[C@@]3(F)[C@@H](O)C[C@@]21C`, the Potency entry in experiment [1] was “inactive”. Further, the Z-AUC is -0.479 (inactive) in experiment [2], 0.863 in experiment [2] (setting [4]) and 0.108 in experiment [2] (measured here: PEO4 Z-AUC). Further, the z-score is -0.136 in experiment [3] (setting [5]), 0.0594 in experiment [3] (setting [6]) and 0.664 in experiment [3] (setting [7]).
For `CNC(=O)Nc1ccc(-c2nc(N3CC4CCC(C3)O4)c3cnn(C4CCC5(CC4)OCCO5)c3n2)cc1`, the Potency in experiment [1] was 7.4 nM (active); in experiment [3] (TFE3-RCC UOK109 viability), 41.8 nM (active). Moreover, the figures for the Z-AUC in experiment [2], in experiment [2] (setting [4]) and in experiment [2] (measured here: PEO4 Z-AUC) were -0.248 (inactive), -0.236 and -1.02, respectively. Also, the z-score is -1.43 in experiment [3] (setting [5]), -1.26 in experiment [3] (setting [6]) and -2.73 in experiment [3] (setting [7]).
In the case of `Cc1cncc2cccc(S(=O)(=O)N3CCCN(C(=O)CN)C[C@@H]3C)c12`, in experiment [1], the Potency is 1180 nM (active). Further, the Z-AUC in experiment [2] is -0.369 (inactive); in experiment [2] (setting [4]) it was -0.0744; in experiment [2] (measured here: PEO4 Z-AUC), -0.172. Also, the z-score stood at 1.38 in experiment [3] (setting [5]), 0.196 in experiment [3] (setting [6]) and 0.7 in experiment [3] (setting [7]).
Consider `Nc1cccc2c1C(=O)N(C1CCC(=O)NC1=O)C2=O` (stereo not drawn), for which, in experiment [1], the Potency entry is “inactive”. The figures for the Z-AUC in experiment [2], in experiment [2] (setting [4]) and in experiment [2] (measured here: PEO4 Z-AUC) were -0.524 (inactive), -0.0375 and -0.357, respectively. The z-score in experiment [3] (setting [5]) is 0.502; in experiment [3] (setting [6]) it was 0.0802; in experiment [3] (setting [7]), -0.491.
